Columns and labels:
Experiment in all cases: growth AUC relative to DMSO control (median of replicates) (fraction); higher = more growth (less inhibition), active = hit call of the paper
Settings in all cases: 20 µM; 24 h;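 active = AUC reduced over 20% with Padj below 0.05 in at least 2 of 3 replicates; inactive = otherwise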
Akkermansia muciniphila = tested on: Akkermansia muciniphila
Outline: (§1)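 Starting at OD600 0.05, gut bacterial monocultures in mGAM were grown anaerobically at 37 °C with 20 µM compound (1% DMSO) under pierced gas-permeable seals. OD600 was read every hour for 24 h, and the lowest OD of each curve was set to 0. Area under the growth curve was normalised to the plate median of solvent-only wells, or to row and column medians on the industrial chemical plate, and the median of three biological replicates grown on separate days is given.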

Bacteroides caccae = tested on: Bacteroides caccae
Outline: as §1

Bacteroides clarus = tested on: Bacteroides clarus
Outline: as §1

Bacteroides dorei = tested on: Bacteroides dorei
Outline: as §1

Bacteroides stercoris = tested on: Bacteroides stercoris
Outline: as §1

[1] = tested on: Bacteroides thetaiotaomicron
Outline: as §1

Bacteroides uniformis = tested on: Bacteroides uniformis
Outline: as §1

[2] = tested on: Bifidobacterium longum subsp. longum
Outline: as §1

Clostridium difficile = tested on: Clostridium difficile
Outline: as §1

Collinsella aerofaciens = tested on: Collinsella aerofaciens
Outline: as §1

Coprococcus comes = tested on: Coprococcus comes
Outline: as §1

Escherichia coli ED1a = tested on: Escherichia coli ED1a
Outline: as §1

Escherichia coli IAI1 = tested on: Escherichia coli IAI1
Outline: as §1

Eubacterium rectale = tested on: Eubacterium rectale
Outline: as §1

[3] = tested on: Fusobacterium nucleatum subsp. animalis
Outline: as §1

Lactobacillus gasseri = tested on: Lactobacillus gasseri
Outline: as §1

Lactobacillus paracasei = tested on: Lactobacillus paracasei
Outline: as §1

Odoribacter splanchnicus = tested on: Odoribacter splanchnicus
Outline: as §1

[4] = tested on: Parabacteroides distasonis
Outline: as §1

Parabacteroides merdae = tested on: Parabacteroides merdae
Outline: as §1

Measured: growth AUC

C=CCOC(Cn1ccnc1)c1ccc(Cl)cc1Cl.O=S(=O)(O)O (stereo not given)
active: Coprococcus comes 0.184 | Eubacterium rectale 0.0325
inactive: Akkermansia muciniphila 0.744 | Bacteroides caccae 0.949 | Bacteroides clarus 0.925 | Bacteroides dorei 1 | Bacteroides stercoris 0.994 | [1] 0.931 | Bacteroides uniformis 0.977 | [2] 0.843 | Clostridium difficile 0.884 | Collinsella aerofaciens 0.845 | Escherichia coli ED1a 0.973 | Escherichia coli IAI1 0.954 | [3] 0.925 | Lactobacillus gasseri 0.962 | Lactobacillus paracasei 0.881 | Odoribacter splanchnicus 0.985 | [4] 0.951 | Parabacteroides merdae 0.89

c1ccc(-c2ccccc2)cc1
inactive: Akkermansia muciniphila 1.09 | Bacteroides caccae 0.985 | Bacteroides clarus 1.03 | Bacteroides dorei 0.967 | Bacteroides stercoris 1.22 | [1] 0.969 | Bacteroides uniformis 1.01 | [2] 1.03 | Clostridium difficile 0.948 | Collinsella aerofaciens 0.963 | Coprococcus comes 0.991 | Escherichia coli ED1a 1.03 | Escherichia coli IAI1 1.01 | Eubacterium rectale 1.09 | [3] 1.1 | Lactobacillus gasseri 0.94 | Lactobacillus paracasei 0.749 | Odoribacter splanchnicus 0.945 | [4] 1.04 | Parabacteroides merdae 0.998

CCN(Cc1ccc(Cl)nc1)/C(=C/[N+](=O)[O-])NC
inactive: Akkermansia muciniphila 0.913 | Bacteroides caccae 0.991 | Bacteroides clarus 0.991 | Bacteroides dorei 0.975 | Bacteroides stercoris 0.939 | [1] 0.972 | Bacteroides uniformis 1.01 | [2] 0.983 | Clostridium difficile 0.981 | Collinsella aerofaciens 0.976 | Coprococcus comes 0.959 | Escherichia coli ED1a 1.04 | Escherichia coli IAI1 0.987 | Eubacterium rectale 0.948 | [3] 0.928 | Lactobacillus gasseri 0.966 | Lactobacillus paracasei 0.992 | Odoribacter splanchnicus 0.95 | [4] 1.04 | Parabacteroides merdae 0.989

CN(C)C(CSS(=O)(=O)c1ccccc1)CSS(=O)(=O)c1ccccc1
inactive: Akkermansia muciniphila 1.14 | Bacteroides caccae 0.966 | Bacteroides clarus 0.999 | Bacteroides dorei 1.01 | Bacteroides stercoris 1.01 | [1] 1.06 | Bacteroides uniformis 1.06 | [2] 1.02 | Clostridium difficile 0.901 | Collinsella aerofaciens 0.938 | Coprococcus comes 1.03 | Escherichia coli ED1a 0.97 | Escherichia coli IAI1 1.01 | Eubacterium rectale 1.53 | [3] 0.932 | Lactobacillus gasseri 0.85 | Lactobacillus paracasei 0.95 | Odoribacter splanchnicus 0.98 | [4] 0.95 | Parabacteroides merdae 0.992

ClC1=C(Cl)C2(Cl)C(CBr)CC1(Cl)C2(Cl)Cl (stereo not given)
inactive: Akkermansia muciniphila 1.02 | Bacteroides caccae 1.04 | Bacteroides clarus 1.02 | Bacteroides dorei 0.999 | Bacteroides stercoris 1.02 | [1] 1.01 | Bacteroides uniformis 0.982 | [2] 1.01 | Clostridium difficile 0.985 | Collinsella aerofaciens 0.957 | Coprococcus comes 0.994 | Escherichia coli ED1a 0.956 | Escherichia coli IAI1 0.986 | Eubacterium rectale 1.01 | [3] 0.969 | Lactobacillus gasseri 0.858 | Lactobacillus paracasei 1.03 | Odoribacter splanchnicus 1.01 | [4] 0.973 | Parabacteroides merdae 0.973

COc1nn(CSP(=S)(OC)OC)c(=O)s1
inactive: Akkermansia muciniphila 1.01 | Bacteroides caccae 1.01 | Bacteroides clarus 1.02 | Bacteroides dorei 0.992 | Bacteroides stercoris 1.04 | [1] 1.04 | Bacteroides uniformis 1.02 | [2] 1.02 | Clostridium difficile 0.996 | Collinsella aerofaciens 1.03 | Coprococcus comes 1.06 | Escherichia coli ED1a 1 | Escherichia coli IAI1 1 | Eubacterium rectale 1.08 | [3] 1.01 | Lactobacillus gasseri 0.987 | Lactobacillus paracasei 1.01 | Odoribacter splanchnicus 1.08 | [4] 1 | Parabacteroides merdae 1.04

CN(C)C(CSS(=O)(=O)[O-])CSS(=O)(=O)O.[Na+]
inactive: Akkermansia muciniphila 1.01 | Bacteroides caccae 1.02 | Bacteroides clarus 0.998 | Bacteroides dorei 1.03 | Bacteroides stercoris 1.03 | [1] 0.98 | Bacteroides uniformis 1.13 | [2] 1.01 | Clostridium difficile 0.943 | Collinsella aerofaciens 0.999 | Coprococcus comes 0.987 | Escherichia coli ED1a 1.03 | Escherichia coli IAI1 1.01 | Eubacterium rectale 1.5 | [3] 1.11 | Lactobacillus gasseri 0.952 | Lactobacillus paracasei 0.984 | Odoribacter splanchnicus 1.05 | [4] 0.979 | Parabacteroides merdae 1.03

CNC(=O)O/N=C(\C)C(C)S(C)=O (stereo not given)
inactive: Akkermansia muciniphila 0.963 | Bacteroides caccae 0.997 | Bacteroides clarus 0.976 | Bacteroides dorei 0.996 | Bacteroides stercoris 1 | [1] 0.983 | Bacteroides uniformis 0.997 | [2] 0.996 | Clostridium difficile 1 | Collinsella aerofaciens 0.995 | Coprococcus comes 1.01 | Escherichia coli ED1a 1.02 | Escherichia coli IAI1 0.987 | Eubacterium rectale 0.914 | [3] 1.02 | Lactobacillus gasseri 0.881 | Lactobacillus paracasei 1.02 | Odoribacter splanchnicus 1.04 | [4] 1.05 | Parabacteroides merdae 1.02

O=C(O)CCl
inactive: Akkermansia muciniphila 0.94 | Bacteroides caccae 0.966 | Bacteroides clarus 0.991 | Bacteroides dorei 0.982 | Bacteroides stercoris 1.07 | [1] 1 | Bacteroides uniformis 0.947 | [2] 0.938 | Clostridium difficile 0.995 | Collinsella aerofaciens 0.976 | Coprococcus comes 0.98 | Escherichia coli ED1a 0.995 | Escherichia coli IAI1 0.984 | Eubacterium rectale 0.974 | [3] 0.929 | Lactobacillus gasseri 1.03 | Lactobacillus paracasei 1.03 | Odoribacter splanchnicus 0.986 | [4] 0.949 | Parabacteroides merdae 1.02

Cc1ccc(N=CN(C)C=Nc2ccc(C)cc2C)c(C)c1
inactive: Akkermansia muciniphila 1.13 | Bacteroides caccae 1.01 | Bacteroides clarus 1.06 | Bacteroides dorei 0.983 | Bacteroides stercoris 1.05 | [1] 1.01 | Bacteroides uniformis 1.02 | [2] 1.03 | Clostridium difficile 1.04 | Collinsella aerofaciens 1.01 | Coprococcus comes 1.04 | Escherichia coli ED1a 1.01 | Escherichia coli IAI1 1.01 | Eubacterium rectale 1.06 | [3] 1.09 | Lactobacillus gasseri 0.967 | Lactobacillus paracasei 1.06 | Odoribacter splanchnicus 1.02 | [4] 0.988 | Parabacteroides merdae 1.01

OC(c1ccc(Cl)cc1)(c1cncnc1)c1ccccc1Cl (stereo not given)
inactive: Akkermansia muciniphila 0.992 | Bacteroides caccae 0.89 | Bacteroides clarus 0.887 | Bacteroides dorei 0.893 | Bacteroides stercoris 0.686 | [2] 0.921 | Clostridium difficile 1.01 | Collinsella aerofaciens 0.984 | Coprococcus comes 0.987 | Escherichia coli ED1a 0.991 | Escherichia coli IAI1 0.973 | Eubacterium rectale 1.14 | [3] 1.01 | Lactobacillus gasseri 0.922 | Lactobacillus paracasei 1.12 | Odoribacter splanchnicus 0.611 | [4] 0.886
active: [1] 0.503 | Bacteroides uniformis 0.632 | Parabacteroides merdae 0.299

C[C@@H](Oc1ccc(Cl)cc1Cl)C(=O)O
inactive: Akkermansia muciniphila 1.14 | Bacteroides caccae 0.98 | Bacteroides clarus 1 | Bacteroides dorei 0.925 | Bacteroides stercoris 1.26 | [1] 1 | Bacteroides uniformis 0.965 | [2] 0.982 | Clostridium difficile 0.949 | Collinsella aerofaciens 0.977 | Coprococcus comes 0.967 | Escherichia coli ED1a 1.02 | Escherichia coli IAI1 1.02 | Eubacterium rectale 1.17 | [3] 1.07 | Lactobacillus gasseri 0.906 | Lactobacillus paracasei 0.949 | Odoribacter splanchnicus 0.98 | [4] 0.964 | Parabacteroides merdae 1.01

CC/C(=N\OC/C=C/Cl)C1=C(O)CC(C2CCOCC2)CC1=O (stereo not given)
inactive: Akkermansia muciniphila 1.04 | Bacteroides caccae 0.993 | Bacteroides clarus 1.03 | Bacteroides dorei 1 | Bacteroides stercoris 1.03 | [1] 1.02 | Bacteroides uniformis 0.985 | [2] 1.37 | Clostridium difficile 1.01 | Collinsella aerofaciens 1.03 | Coprococcus comes 1.01 | Escherichia coli ED1a 1 | Escherichia coli IAI1 1.03 | Eubacterium rectale 0.996 | [3] 0.983 | Lactobacillus gasseri 0.994 | Lactobacillus paracasei 1.1 | Odoribacter splanchnicus 1.04 | [4] 0.998 | Parabacteroides merdae 1.02

O=P(OCCCl)(OCCCl)OCCCl
inactive: Bacteroides caccae 0.985 | Bacteroides clarus 0.986 | Bacteroides dorei 0.995 | [1] 0.972 | Bacteroides uniformis 0.874 | [2] 0.895 | Clostridium difficile 0.963 | Collinsella aerofaciens 0.977 | Coprococcus comes 0.916 | Escherichia coli ED1a 0.98 | Escherichia coli IAI1 0.963 | Eubacterium rectale 0.89 | [3] 0.88 | Lactobacillus gasseri 0.98 | Lactobacillus paracasei 1.09 | Odoribacter splanchnicus 0.868 | [4] 0.989 | Parabacteroides merdae 0.921
active: Akkermansia muciniphila 0.628 | Bacteroides stercoris 0.651

CCN(CC)N=O
inactive: Akkermansia muciniphila 1 | Bacteroides caccae 1 | Bacteroides clarus 1 | Bacteroides dorei 1.04 | Bacteroides stercoris 1.04 | [1] 1.01 | Bacteroides uniformis 1 | [2] 1.05 | Clostridium difficile 1.02 | Collinsella aerofaciens 0.991 | Coprococcus comes 1.01 | Escherichia coli ED1a 1.01 | Escherichia coli IAI1 1.04 | Eubacterium rectale 0.996 | [3] 0.998 | Lactobacillus gasseri 1.04 | Lactobacillus paracasei 0.981 | Odoribacter splanchnicus 0.979 | [4] 1 | Parabacteroides merdae 1.01

CCOC(=O)C(C)OC(=O)c1cc(Oc2ccc(C(F)(F)F)cc2Cl)ccc1[N+](=O)[O-] (stereo not given)
inactive: Akkermansia muciniphila 0.88 | Bacteroides caccae 0.95 | Bacteroides clarus 0.931 | Bacteroides dorei 0.985 | Bacteroides stercoris 0.992 | [1] 0.987 | Bacteroides uniformis 0.966 | [2] 0.947 | Clostridium difficile 0.978 | Collinsella aerofaciens 0.857 | Coprococcus comes 0.933 | Escherichia coli ED1a 1.01 | Escherichia coli IAI1 0.964 | Eubacterium rectale 1.01 | [3] 0.999 | Lactobacillus gasseri 0.86 | Lactobacillus paracasei 0.973 | Odoribacter splanchnicus 0.891 | Parabacteroides merdae 0.885
active: [4] 0.789

From the supplement of paper PMC12669032
